An excerpt weighted towards active compounds, which were near 2.8% of everything screened.
SIRT5 inh – SIRT5 desuccinylase inhibitors, primary screen, biochemical, fluorescence imaging, single point, set 5. inhibition, % at 15 µM. Purified SirT5, succinyl-peptide AMC, trypsin-coupled fluorescence. 1.1% of 330,000 active. NAD-dependent protein deacylase sirtuin-5, mitochondrial (Homo sapiens), Q9NXA8; in the data active = inhibition above about 15%
CDK5 inh – inhibitors of human CDK5/p35 kinase, primary screen, biochemical, single concentration. AID 488839, 2010. 0.01% of 330,000 active. Recombinant CDK5/p35, ADP-Glo luminescence, 60 min. inhibition, % at 10 µM;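 active = highest replicate inhibition of at least 50% and at least 75% of replicates reaching 50%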;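 note: plate controls were DMSO neutral control for no effect and GW8510 at 10 µM for full effect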
FGF22 binding – binders of human FGF22 protein, primary screen, FGF22 synaptogenesis inhibitor project, biophysical, thermal shift, single point. recombinant FGF22 thermal shift, SYPRO orange fluorescence; percent of sucrose octasulfate shift, DMSO zero. 1.5% of 340,000 active. Fibroblast growth factor 22 (Homo sapiens), Q9HCT0. activity (Tm shift, normalised), % at 9.99 µM;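 active = mean Tm shift, scaled 0 neutral to 100 positive control, at about 1.3% or above, every replicate too, limit read from the data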
Target sequence (Q9HCT0 whole entry, looked up): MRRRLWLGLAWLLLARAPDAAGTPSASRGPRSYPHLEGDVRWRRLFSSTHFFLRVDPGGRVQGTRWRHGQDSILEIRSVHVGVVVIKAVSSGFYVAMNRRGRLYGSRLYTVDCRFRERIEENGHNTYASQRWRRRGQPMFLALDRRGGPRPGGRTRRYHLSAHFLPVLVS
PglD DTNB – C. jejuni PglD acetyltransferase inhibitors, primary screen, biochemical, DTNB colorimetric, single point; inhibition, % at 12.5 µM; 0.098% of 360,000 active; purified PglD enzyme, DTNB colorimetric CoA detection; in the data active = inhibition above about 16%, passing the limit was not always enough
dFosB act-1 – activators of delta FosB homodimer, primary screen, biochemical, fluorescence polarization, TAMRA-CDK5 oligo, single point | Protein FosB (Mus musculus), P13346 | AID 493131, 2011 | purified delta FosB; percent of positive-control signal above neutral wells | 0.99% of 340,000 active | activation, % at 25 µM;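 active = mean activation above about 17%, with every replicate also reaching it, limit read from the data, passing the limit was not always enough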
PvdQ inh – P. aeruginosa PvdQ acylase inhibitors, primary screen, biochemical, fluorescence, plate reader and imaging, single point. PvdQ acylase [Pseudomonas aeruginosa LESB58]. purified PvdQ acylase. inhibition, % at 10 µM. 0.063% of 340,000 active. AID 488965, 2010; in the data active = inhibition above about 30%, passing the limit was not always enough;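 note: 0% = vehicle neutral wells and 100% = reference inhibitor wells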
dFosB act-2 – activators of mouse delta FosB DNA binding, confirmation, biochemical, fluorescence polarization, TAMRA-CDK5 oligo, cherry-picked samples | shares compounds with dFosB act-1 | purified delta FosB; normalised: neutral wells 0, positive control 100 | activation, % at 24.9 µM | 2,400 tested, under 10 active;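 active = highest replicate activation at or above 34% and every replicate reaching that threshold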;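 note: higher polarization means more probe DNA bound by delta FosB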
* marks the source's active call; other numbers are inactive results; · = no result shown.

SMILES	SIRT5 inh	CDK5 inh	FGF22 binding	PglD DTNB	dFosB act-1	PvdQ inh	dFosB act-2
COc1nc(NCCc2ccc(OC)c(OC)c2)nc(OC)n1	·	-1	·	4	-6	10	·
COc1ccc(C)cc1NC(=O)CNC(=O)Cn1ccc2ccccc2c1=O	·	1	·	-5	47*	-9	-1
CNC[C@H]1Oc2c(cccc2N(C)C)C(=O)N([C@@H](C)CO)C[C@H]1C	-1	·	0	18	·	·	·
CCN(CC)S(=O)(=O)c1ccc(-c2nnc(SCC(=O)Nc3ccc4c(c3)OCO4)o2)cc1	-4	1	0	·	31*	3	-2
COc1cccc(NC(=O)c2cc(C(=O)Nc3cccc(OC)c3)n(C)n2)c1	0	-2	·	1	4	7	·
CCC(=O)c1cn(CC(=O)Nc2cccc(C)c2C)c2ccccc12	-5	1	0	4	25*	17	7
C[C@H]1CN([C@@H](C)CO)C(=O)c2cc(Br)cnc2O[C@H]1CN(C)C(=O)C1CC1	-3	·	0	-13	·	·	·
C[C@H]1CN([C@@H](C)CO)S(=O)(=O)c2ccc(Br)cc2O[C@@H]1CN(C)Cc1ccncc1	-1	·	0	2	·	·	·
CN(C(=O)CC1C(=O)NCCN1Cc1ccccc1F)C1CCOCC1 (configuration not stated)	-6	-3	0	-5	-1	0	·
Cc1cc(C)nc(NCc2ccc(Cl)cc2)n1	-3	2	0	-3	2	17	·
Cc1cc(C)c2c(N)c(C(=O)c3ccc(Cl)c(Cl)c3)sc2n1	-4	-6	0	·	37*	1	4
COc1cc(OC)cc(-c2nnc(NC(=O)c3ccc4c(c3)OCCO4)o2)c1	-2	-1	0	-3	26*	-7	-8
O=C(Nc1ccc(NC(=O)c2ccco2)c(Cl)c1)c1ccc2c(c1)OCCO2	-1	1	0	2	60*	4	1
COCCn1c(SCC(=O)c2c(N)n(C3CC3)c(=O)[nH]c2=O)nnc1-c1ccc(Cl)cc1	4	-1	0	3	21*	-3	1
O=C(COC(=O)/C=C/c1cccc(F)c1)Nc1ccc2[nH]c(=O)[nH]c2c1	-1	4	0	-4	9	-15	·
O=C(C[C@H]1C[C@H]2c3cc(NC(=O)Cc4ccncc4)ccc3O[C@H]2[C@H](CO)O1)NCc1ccc2c(c1)OCO2	6	·	0	-1	·	·	·
Cc1ccc(-n2c(O)c(C=NCc3ccccn3)c3ccccc3c2=O)cc1	-1	0	0	-6	26*	0	5
CC(C)CN(C(=O)COC(=O)/C=C/c1cccs1)c1c(N)n(Cc2ccccc2)c(=O)[nH]c1=O	-3	-2	0	·	34*	-15	3
CCOC(=O)c1cccc(NC(=O)CCS(=O)(=O)c2ccc(Br)s2)c1	·	-2	·	·	111*	-9	3
Cc1cccc(NC(=O)Cn2nnc(C(=O)NCc3cccs3)c2N)c1C	·	2	·	1	42*	5	4
COCC(=O)Nc1ccc(Br)c(C)c1	-8	1	0	3	-5	-4	·
Cc1ccc([N+](=O)[O-])cc1S(=O)(=O)N1CCN(C)CC1	-3	1	0	·	4	-9	·
